Screening data: PubChem, several laboratories
Sampled rows, rich in hits. Any-hit rate of the full collection: about 3%.
LMP1 NFkB inh: inhibitors of Epstein-Barr LMP1-induced NF-kappaB reporter; LMP1-induced NF-kappaB luciferase reporter cells, luminescence; inhibition, % at 12.5 µM; hit rate 0.69% among 350,000; AID 504558; in the data active means inhibition above about 41%; inconclusive means no clear call, values can overlap the other calls;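 further: 0% = neutral control wells and 100% = reference inhibitor control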
TROY NFkB inh: blocks TROY-dependent signaling in reporter cells; Q293 LMP1-TROYcd NF-kB luciferase reporter, 4 h; AID 1347056; hit rate 0.98% among 360,000; inhibition, % at 10 µM;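 active means compounds whose plate-normalised and pattern-corrected inhibition of the luciferase reporter signal at the single screening dose is 50% or more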
TWEAK Fn14 block: blocks TWEAK-Fn14 interaction in a reporter cell assay. AID 1159606. inhibition, % at 10 µM. TWEAK-stimulated Fn14 reporter cells, luciferase luminescence, 8 h. hit rate 2% among 360,000; in the data active means inhibition above about 50%
MITF TRPM1 HTS: activators of MITF-driven TRPM1 promoter activity in SK-MEL-5 cells | SK-MEL-5 TRPM1-promoter luciferase, 24 h; % of positive control, neutral wells = 0 | hit rate 0.75% among 300,000 | activation, % at 12.5 µM | AID 588334;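 active means mean activation of at least 80% with every replicate also reaching 80%; inconclusive means mean reaches 80% but some replicate falls short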;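 further: 0% = neutral control wells and 100% = parthenolide positive control wells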
LGR2 antag: blocks bursicon-induced cAMP signaling via Drosophila LGR2; HEK293 LGR2, CRE-luciferase, bursicon-stimulated, 4 h; inhibition, % at 9.99 µM; hit rate 0.35% among 380,000; AID 720647;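 active means drop in luminescence signal, shown as inhibition above about 50% in the replicate tests, limit read from the data, passing the limit was not always enough; inconclusive means probably only some replicates passing the limit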;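 further: agonist challenge used bursicon conditioned medium at about half maximal strength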
TRPM1 prom inh: reduces MITF-dependent TRPM1 promoter luciferase signal. SK-MEL-5 TRPM1 promoter luciferase, 24 h. inhibition, % at 12.5 µM. hit rate 0.83% among 330,000;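 active means mean inhibition across replicates of 60% or more, whatever share of single replicates reaches that level; inconclusive means some that reach 60%, reason not given; inactive means mean inhibition across replicates below 60%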
* = called active by the depositor; ? = inconclusive; · = no result shown; ! = a repeat was not active.

SMILES | LMP1 NFkB inh | TROY NFkB inh | TWEAK Fn14 block | MITF TRPM1 HTS | LGR2 antag | TRPM1 prom inh
CCCNC(=O)N1CCC2(CC1)CN(Cc1ccc(F)cc1)[C@@H](CO)c1[nH]c3cc(OC)ccc3c12 | · | · | · | · | 0 | ·
C[C@@H]1CN([C@@H](C)CO)C(=O)c2cc(NC(=O)C3CC3)ccc2O[C@H]1CN(C)Cc1ccccc1 | · | · | · | · | 8 | ·
CC(C)c1cccc(-c2ccc3c(c2)S(=O)(=O)c2cccc(C(=O)NCc4ccccc4Cl)c2C3=O)c1 | -19 | 1 | -81 | -80 | · | 82*
COc1ccc(N(/N=C2\Sc3ccccc3C2=O)C(C)=O)cc1 | -28 | 9 | 2 | 22 | -71 | -14
COC(=O)c1ccc(N=NN2CCCCCC2)cc1 | -20 | -73 | -11 | 106* | -50 | -95
O=C(/C=C/c1ccccc1)c1c[nH]c2ccccc12 | -30 | -70 | -4 | 77 | -41 | -73
C[C@@H]1CN([C@H](C)CO)C(=O)c2cc(-c3ccccc3F)cnc2O[C@@H]1CN(C)C(=O)c1cnccn1 | · | · | · | · | 4 | ·
C=CCn1c(C)cc(C(=O)COC(=O)CNC(=O)c2ccccc2)c1C | 12 | 85* | 89* | 4 | 47 | -6
OCCCNc1cc(-c2ccnc(Nc3cccc(Cl)c3)n2)ccn1 | 89* | 59* | 97* | -56 | 102* | ?
Cc1ccnc(NC(=O)c2ccc(OCC3CCCO3)cc2)c1 (centres undefined) | 45* | 57* | 83* | -23 | 0 | 22
COc1ccccc1-c1ccc([C@H]2[C@H](CO)N(C(C)=O)C23CN(C(C)=O)C3)cc1 | · | · | · | · | -15 | ·
Cc1ccc(S(=O)(=O)Nc2ccc3c(c2)C(=O)N([C@@H](C)CO)C[C@H](C)[C@@H](CN(C)C(=O)c2ccccc2)OCCCC[C@@H](C)O3)cc1 | · | · | · | · | -26 | ·
COc1ccc(S(=O)(=O)N2CCCc3ccccc32)cc1OC | -12 | 60* | 56* | -3 | -2 | 3
C[C@@H]1CN([C@@H](C)CO)C(=O)c2cc(NC(=O)Nc3ccc(C(F)(F)F)cc3)ccc2O[C@@H]1CN(C)C | · | · | · | · | -25 | ·
CCc1ccc(OCC(=O)NC(NC(=S)Nc2ccccc2)C(Cl)(Cl)Cl)cc1 (centres undefined) | 6 | 53* | 74* | -22 | 39 | 26
O=C(NCc1nc2ccccc2[nH]1)C1=C[C@H](c2csc3ccccc23)C[C@H](OCc2ccc(CO)cc2)O1 | 6 | 22 | 55* | -23 | 26 | 22
COc1ccc(N2C(=O)c3ccccc3NC23CCC(C)CC3)cc1 (centres undefined) | -8 | -43 | 1 | 65 | -35 | -68
C=CCNC(=S)N/N=C(\C)c1ccccn1 | 80* | -42 | 108* | -56 | · | 59
Cc1ccccc1N1CCN(C2=NC(=O)/C(=C\c3cccs3)S2)CC1 | -2 | 22 | -8 | 27 | -100 | -24
CCOC(=O)Cc1nnc2c(Nc3ccc(Cl)cc3)nc3nonc3n12 | 11 | 52* | 36 | -7 | · | 0
C=CCOc1c(CNc2cccc(C(=O)O)c2)cccc1OC | -31 | 9 | 54* | 51 | -86 | -50
CCN(c1ccccc1)S(=O)(=O)c1cc(C(=O)Nc2cccc(Cl)c2)ccc1F | -8 | 46 | 68* | -7 | 15 | 11
CNC(=S)Nc1ccc(-c2nc3ccc(C)cc3s2)cc1 | -10 | 13 | 49 | 78 | 53* | -75
Cc1ccnc(NC(=O)c2ccc3c(c2)NC(=O)C(C)S3)c1 (centres undefined) | 13 | 44 | 67* | 42 | 48 | -40
O=C(C[C@@H]1C[C@@H]2c3cc(NC(=O)Nc4ccc(C(F)(F)F)cc4)ccc3O[C@@H]2[C@@H](CO)O1)NCC1CC1 | · | · | · | · | -11 | ·
SMILES | LMP1 NFkB inh | TROY NFkB inh | TWEAK Fn14 block | MITF TRPM1 HTS | LGR2 antag | TRPM1 prom inh
CC(C)NC(=O)Nc1ccc2c(c1)C(=O)N([C@@H](C)CO)C[C@H](C)[C@H](CN(C)C)O2 | · | · | · | · | -7 | ·
Cc1ccc(-c2csc(N3CCN(CCCn4c(-c5ccncc5)nc5ccccc54)CC3)n2)cc1 | 33 | 1 | -6 | -65 | 27 | 67*
CNC(=O)NC(=O)C(C)OC(=O)CCCSc1nc2ccccc2s1 (centres undefined) | 4 | 31 | 55* | -38 | -14 | 41
O=C(Nc1nccs1)[C@@H]1[C@@H](CO)[C@@H]2Cn3c(cccc3=O)[C@H]1N2C(=O)C1CCCCC1 | · | · | · | · | 2 | ·
O=C(NCc1ccc2c(c1)OCO2)c1nc(S(=O)(=O)Cc2ccccc2)ncc1Cl | -8 | 60* | 73* | -53 | 1 | 52
COc1ccc(OC)c2sc(N3CCc4ccccc4C3)nc12 | 5 | -24 | -16 | 33 | -9 | -33
CN(C)c1cccc(C(=O)N/N=C/c2ccccc2F)c1 | 44* | 56* | 89* | -15 | 86* | 15
O=C(C1CCC1)N1[C@H](CO)[C@@H](c2ccccc2)C12CN(CCC(F)(F)F)C2 | · | · | · | · | 4 | ·
O=S(=O)(CCN1CCCCC1)CCS(=O)(=O)CCN1CCCCC1 | 2 | 61* | 10 | 7 | 4 | -2
CCOC(=O)c1sc(=NC(=O)c2cccs2)n(C)c1C | -30 | -34 | 30 | 43 | -46 | -41
CC(C)c1ccc(CC(=O)N2CCC2(C)C(=O)Nc2ccc3c(c2)OCCO3)cc1 (centres undefined) | · | 45 | 51* | · | 2 | ·
O=C(O)C(NS(=O)(=O)c1ccc(F)cc1)c1ccccc1 (centres undefined) | -15 | 14 | 90* | 7 | -2 | -4
C[C@@H]1CCCCO[C@@H](CN(C)Cc2ccc(C(=O)O)cc2)[C@H](C)CN([C@H](C)CO)C(=O)c2cc(NC(=O)c3ccccc3)ccc2O1 | · | · | · | · | 12 | ·
C[C@H](CO)N1C[C@H](C)[C@H](CN(C)C(=O)Nc2ccc3c(c2)OCO3)OCCCC[C@H](C)Oc2ccc(NS(=O)(=O)c3cn(C)cn3)cc2C1=O | · | · | · | · | 1 | ·
CCOc1ccc(/C=N/Nc2ccccn2)cc1OC | -24 | -32 | -58 | 58 | -59 | -56
CCCCN1CCc2c([nH]c3c(C)cccc23)C1=O | -43 | 18 | -13 | 92* | · | -87
CCC(=O)N1C[C@@H](C)[C@H](OC)CN(C)C(=O)c2cc(NC(=O)C3CC3)ccc2OC[C@@H]1C | · | · | · | · | 3 | ·
O=C(CN(C(=O)c1ccccc1Cl)C1CCCCC1)Nc1ccc(Cl)c([N+](=O)[O-])c1 | -5 | 10 | 40 | -3 | · | 6
Cc1nn(CCc2nn[nH]n2)c2nc(-c3ccccc3)cc(C(F)(F)F)c12 | -13 | 11 | -4 | -4 | · | 6
N#Cc1ccc(CSc2nnc(Cc3cccs3)n2Cc2ccco2)cc1 | -7 | · | 76* | -4 | · | 4
O=C(NCCc1ccc(Cl)cc1)C12CC3CC(CC(O)(C3)C1)C2 | 58* | -12 | -3 | 21 | 16 | -18
COc1ccc2cc(-c3nc4ccccc4n3C)c(=O)oc2c1 | -18 | -58 | -11 | 90* | -35 | -75
COCCn1c(C)cc(C(=O)CSc2ccc3ccccc3n2)c1C | -22 | -11 | 19 | 87* | · | -83
